Data from PubChem BioAssay AID1159580 (chemical genetic matrix, 2015).
“And” between values parts separate entries of the source, which are not always exact repeats. Equal entries are not always repeated. The whole screen tested about 5,500 compounds, of which about 2,000 (36%) were called active. Roughly 18% stayed inconclusive and do not appear here. Cut-off read from the data, not from the text of the source: active = normalized growth mostly below about 0.91 (no sharp cut-off); inconclusive = no clear call, values can overlap the other calls; inactive = mostly above about 0.92. The list shows a part of the results.

Assay: chemical genetic growth profiling, strain panel (AID 1159580);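 note: tested at 20 µM; growth read once vehicle control cultures reached saturation at 30 °C; 1 = growth at the plate median or of vehicle wells; lower values mean less growth of the strain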
Details: growth OD

Measured: normalized growth

O=[N+]([O-])c1cc(O)c(O)c([N+](=O)[O-])c1
inactive: S. cerevisiae deletion strains, locus YJL187C, strain SWE1 (second series), hits give low values 1.02 | S. cerevisiae deletion strains, locus YJL187C, strain SWE1, hits give low values 1.01 | S. cerevisiae deletion strains, locus YJR075W, strain HOC1, hits give low values 1.05 | S. cerevisiae deletion strains, locus YKL009W, strain mrt4, hits give low values 1.01 | S. cerevisiae deletion strains, locus YKL068W, hits give low values 0.974 | S. cerevisiae deletion strains, locus YKL085W, strain MDH1 (second series), hits give low values 0.97 | S. cerevisiae deletion strains, locus YKL085W, strain MDH1, hits give low values 0.97 | S. cerevisiae deletion strains, locus YKL160W, strain elf1, hits give low values 1 | S. cerevisiae deletion strains, locus YKR001C, strain vps1, hits give low values 1 | S. cerevisiae deletion strains, locus YKR026C, strain gcn3, hits give low values 1.01 | S. cerevisiae deletion strains, locus YKR091W, strain srl3, hits give low values 1.01 | S. cerevisiae deletion strains, locus YLL001W, strain dnm1, hits give low values 1.01 | S. cerevisiae deletion strains, locus YLL026W, hits give low values 0.999 | S. cerevisiae deletion strains, locus YLL041C, strain sdh2, hits give low values 1.01 | S. cerevisiae deletion strains, locus YLR027C, strain aat2, hits give low values 1.02 | S. cerevisiae deletion strains, locus YLR039C, strain RIC1, hits give low values 0.958 | S. cerevisiae deletion strains, locus YLR058C, strain SHM2, hits give low values 1.01 | S. cerevisiae deletion strains, locus YLR102C, strain apc9, hits give low values 0.98 | S. cerevisiae deletion strains, locus YLR221C, strain rsa3, hits give low values 1.06 | S. cerevisiae deletion strains, locus YLR258W, strain gsy2, hits give low values 1.06 | S. cerevisiae deletion strains, locus YLR262C, strain YPT6 (second series), hits give low values 0.996 | S. cerevisiae deletion strains, locus YLR262C, strain YPT6, hits give low values 0.959 | S. cerevisiae deletion strains, locus YLR268W, strain sec22, hits give low values 0.972 | S. cerevisiae deletion strains, locus YLR320W, strain mms22, hits give low values 1.06 | S. cerevisiae deletion strains, locus YLR330W, strain CHS5, hits give low values 1.01 | S. cerevisiae deletion strains, locus YLR342W, strain FKS1 (second series), hits give low values 0.951 | S. cerevisiae deletion strains, locus YLR342W, strain FKS1, hits give low values 1.01 | S. cerevisiae deletion strains, locus YLR357W, strain rsc2, hits give low values 1.03 | S. cerevisiae deletion strains, locus YLR370C, strain arc18, hits give low values 1.01 | S. cerevisiae deletion strains, locus YLR371W, strain rom2, hits give low values 0.979 | S. cerevisiae deletion strains, locus YLR384C, strain iki3, hits give low values 1.01 | S. cerevisiae deletion strains, locus YLR418C, strain cdc73, hits give low values 0.908 | S. cerevisiae deletion strains, locus YML016C, strain PPZ1, hits give low values 1.01 | S. cerevisiae deletion strains, locus YML032C, strain rad52, hits give low values 1.01 | S. cerevisiae deletion strains, locus YML120C, strain ndi1, hits give low values 1.03 | S. cerevisiae deletion strains, locus YML124C, strain tub3, hits give low values 0.973 | S. cerevisiae deletion strains, locus YMR058W, strain fet3, hits give low values 1.04 | S. cerevisiae deletion strains, locus YMR078C, strain ctf18, hits give low values 0.985 | S. cerevisiae deletion strains, locus YMR125W, strain sto1, hits give low values 1.01 | S. cerevisiae deletion strains, locus YMR129W, hits give low values 1.01 | S. cerevisiae deletion strains, locus YMR205C, strain PFK2, hits give low values 1.01 | S. cerevisiae deletion strains, locus YMR223W, strain ubp8, hits give low values 0.971 | S. cerevisiae deletion strains, locus YMR231W, strain pep5, hits give low values 1.02 | S. cerevisiae deletion strains, locus YMR263W, strain SAP30, hits give low values 1.02 | S. cerevisiae deletion strains, locus YMR307W, strain GAS1, hits give low values 0.97 and 1.01 | S. cerevisiae deletion strains, locus YNL067W, strain RPL9B, hits give low values 1.02 | S. cerevisiae deletion strains, locus YNL071W, strain lat1, hits give low values 1.02 | S. cerevisiae deletion strains, locus YNL153C, strain GIM3, hits give low values 1.04 and 0.971 | S. cerevisiae deletion strains, locus YNL175C, strain NOP13, hits give low values 0.976 | S. cerevisiae deletion strains, locus YNL197C, strain WHI3, hits give low values 0.95 | S. cerevisiae deletion strains, locus YNL209W, strain ssb2, hits give low values 1.02 | S. cerevisiae deletion strains, locus YNL224C, strain SQS1, hits give low values 0.977 | S. cerevisiae deletion strains, locus YNL233W, strain BNI4, hits give low values 1 | S. cerevisiae deletion strains, locus YNL248C, strain rpa49, hits give low values 0.983 | S. cerevisiae deletion strains, locus YNL250W, strain rad50, hits give low values 0.955 | S. cerevisiae deletion strains, locus YNL271C, strain bni1, hits give low values 0.978 | S. cerevisiae deletion strains, locus YNL298W, strain CLA4, hits give low values 0.994 | S. cerevisiae deletion strains, locus YNL307C, strain MCK1, hits give low values 0.989 | S. cerevisiae deletion strains, locus YNL322C, strain KRE1 (second series), hits give low values 1.02 | S. cerevisiae deletion strains, locus YNL322C, strain KRE1, hits give low values 1 and 1.01 | S. cerevisiae deletion strains, locus YNR049C, strain mso1, hits give low values 1 | S. cerevisiae deletion strains, locus YNR052C, strain pop2, hits give low values 0.996 | S. cerevisiae deletion strains, locus YOL012C, strain htz1 1.22 | S. cerevisiae deletion strains, locus YOL147C, strain pex11, hits give low values 0.981 | S. cerevisiae deletion strains, locus YOR001W, strain rrp6, hits give low values 1.01 | S. cerevisiae deletion strains, locus YOR061W, strain CKA2, hits give low values 1.01 | S. cerevisiae deletion strains, locus YOR069W, strain VPS5, hits give low values 1 | S. cerevisiae deletion strains, locus YOR070C, strain gyp1, hits give low values 1.03 | S. cerevisiae deletion strains, locus YOR080W, strain dia2, hits give low values 1.02 | S. cerevisiae deletion strains, locus YOR083W, strain WHI5 (second series), hits give low values 0.992 | S. cerevisiae deletion strains, locus YOR083W, strain WHI5, hits give low values 1.01 | S. cerevisiae deletion strains, locus YOR106W, strain vam3, hits give low values 0.983 | S. cerevisiae deletion strains, locus YOR136W, strain idh2, hits give low values 0.981 | S. cerevisiae deletion strains, locus YOR144C, strain elg1, hits give low values 0.979 | S. cerevisiae deletion strains, locus YOR184W, strain ser1, hits give low values 0.985 | S. cerevisiae deletion strains, locus YOR265W, strain rbl2, hits give low values 1.02 | S. cerevisiae deletion strains, locus YOR270C, strain vph1, hits give low values 0.989 | S. cerevisiae deletion strains, locus YOR290C, strain snf2, hits give low values 1.02 | S. cerevisiae deletion strains, locus YOR316C, strain cot1, hits give low values 0.983 | S. cerevisiae deletion strains, locus YPL051W, strain arl3, hits give low values 1.04 | S. cerevisiae deletion strains, locus YPL055C, strain LGE1, hits give low values 1.01 and 1.06 | S. cerevisiae deletion strains, locus YPL078C, strain atp4, hits give low values 0.992 | S. cerevisiae deletion strains, locus YPL106C, strain sse1, hits give low values 1.07 | S. cerevisiae deletion strains, locus YPL240C, strain hsp82, hits give low values 0.995 | S. cerevisiae deletion strains, locus YPR119W, strain clb2, hits give low values 0.972 | S. cerevisiae deletion strains, locus YPR141C, strain kar3, hits give low values 0.954 | S. cerevisiae deletion strains, locus YPR163C, strain tif3, hits give low values 0.985 | S. cerevisiae deletion strains, locus YPR167C, strain met16, hits give low values 0.971 | S. cerevisiae deletion strains, strain wtn01, hits give low values 0.984 | S. cerevisiae strains, strain wild type, hits give low values 1.01
